Measurements taken from PubChem BioAssay (NCI).
The panel holds about 79,000 compounds, 15% with a hit somewhere; the sample as a whole holds those more often. Activity calls are given as the source filed them. Cut-off read from the data, not from the text of the source: active = growth inhibition above about 70%; inactive = the rest.

Assay: NCI Yeast Anticancer Drug Screen. Data for the rad50 strain (AID 155);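 note: 0% = growth of vehicle-only cultures of the same strain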
Details: S. cerevisiae rad50 strain growth inhibition, stronger effect = higher value
Description: Growth inhibition of yeast strains with defined genetic alterations is measured as a screen for potential anti-cancer activity. Selected strains with alterations in DNA damage repair or cell cycle control were exposed to compounds and growth inhibition was measured relative to vehicle treated controls. The strain used in this assay is rad50

[1] = at 5.0 µM (retest, dose inferred, filed as 0.5)
[2] = at 50.0 µM (retest, dose inferred, filed as 5.0)

Measured: growth inhibition

O=C(NCCCCN(CCCNC(=O)C(F)(F)F)Cc1ccccc1)C(F)(F)F
active: [2] 90%
inactive: at 1.2 µM 32% | at 3.7 µM 33% | [1] 39% | at 11.0 µM 40% | at 33.0 µM 33% | at 50.0 µM -5.5% | at 100.0 µM 27%

CN(C)N=Nc1ccc(N(C)C)cc1
active: at 50.0 µM 82.5%
inactive: at 1.2 µM 1% | at 3.7 µM 1% | [1] -7% | at 11.0 µM 3% | at 33.0 µM 5% | [2] 27% | at 100.0 µM 14%

c1c[nH]c(CN2CCN(Cc3ncc[nH]3)CC2)n1
inactive: at 1.2 µM 4%
active: at 3.7 µM 93% | [1] 89% | at 11.0 µM 97% | at 33.0 µM 97% | [2] 99% | at 50.0 µM 97.4% | at 100.0 µM 98%

O=[N+]([O-])c1ccc(C(c2c[nH]c3ccccc23)c2c[nH]c3ccccc23)cc1
active: at 1.2 µM 84% | at 3.7 µM 85% | [1] 79% | at 11.0 µM 94% | at 33.0 µM 89% | [2] 89% | at 50.0 µM 93.2% | at 100.0 µM 79%

O=C1/C(=C/c2ccc(Cl)c(Cl)c2)CNC/C1=C\c1ccc(Cl)c(Cl)c1
active: at 100.0 µM 95%
inactive: at 1.2 µM 12% | at 3.7 µM 20% | [1] 19% | at 11.0 µM 29% | at 33.0 µM 68% | [2] 62% | at 50.0 µM 50%
